Data on 42 molecules can be found in the supplement of paper PMC10498489.

The whole screen tested about 2,300 compounds, of which about 330 (14%) showed activity.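 Rule for the calls: active = median modified Z-score above 1.96; inactive = 1.96 or below.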 These entries were drawn from the full list.

This assay has as its system HepG2 Srxn1-GFP reporter cells (+30 nM CDDO-Me). Description: Srxn1-GFP intensity median modified Z-score relative to plate median; higher = stronger NRF2 / oxidative stress reporter activation, active = hit call of the paper. The settings on record: 10 µM; exposure time: 24h. In a few lines: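 HepG2 Srxn1-GFP BAC reporter cells were seeded at 20,000 per well in 96-well plates and co-exposed for 24 h to compound at 10 μM and an NRF2 activator at 30 nM, with DMSO at ≤0.1%, in three replicate plates. Cells were fixed with formaldehyde, stained with Hoechst and imaged by confocal microscopy, and cytoplasmic GFP was measured per cell, with images holding under 100 cells discarded. The reported value is the median over replicates of each plate's modified Z-score of GFP intensity. For this score, scaling used 1.4826 × median absolute deviation.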
Turning to `CC1=NCCc2c1[nH]c1cc(O)ccc21` [euspeclibcmpd2357], the “Srxn1-GFP intensity median modified Z-score” value is 7.71 (active).
With `COc1ccc2c3c([nH]c2c1)C(C)=NCC3` [euspeclibcmpd2276], the “Srxn1-GFP intensity median modified Z-score” value is 66 (active).
`Cl[C@H]1[C@H](Cl)[C@@H](Cl)[C@@H](Cl)[C@H](Cl)[C@H]1Cl` [euspeclibcmpd969]: the “Srxn1-GFP intensity median modified Z-score” value was 0.0503 (inactive).
Regarding `CC1C(=O)O[C@@H]2O[C@]3(C)CC[C@H]4[C@H](C)CC[C@@H]1[C@@]24OO3` (some centres not stated) [euspeclibcmpd1110], the “Srxn1-GFP intensity median modified Z-score” value was 0.987 (inactive).
On to `CC(=O)O[C@@H]1C2CC[C@@H]3C1(C[C@@H](O)[C@@]1(O)[C@@H](C[C@H](O)C1(C)C)[C@]3(C)O)C[C@@]2(C)O` (some centres not stated) [euspeclibcmpd2325], for which the “Srxn1-GFP intensity median modified Z-score” value is -0.506 (inactive).
With `CC(C)(C#N)O[C@@H]1O[C@H](CO)[C@@H](O)[C@H](O)[C@H]1O` [euspeclibcmpd1356], the “Srxn1-GFP intensity median modified Z-score” value is 0.0487 (inactive).
In the case of `CC1C[C@H](C)C[C@H]([C@H](O)CC2CC(=O)NC(=O)C2)C1=O` (some centres not stated) [euspeclibcmpd437], the “Srxn1-GFP intensity median modified Z-score” value was -0.201 (inactive).
Turning to `C=C[C@H]1C[N@]2CC[C@H]1C[C@@H]2[C@H](O)c1ccnc2ccccc12` [euspeclibcmpd2140], the “Srxn1-GFP intensity median modified Z-score” value is 0.321 (inactive).
With `Cc1nc(=N)c(CNC(=O)N(CCCl)N=O)c[nH]1` [euspeclibcmpd1167], the “Srxn1-GFP intensity median modified Z-score” value was -0.0324 (inactive).
Next, `N=C(N)NN` [euspeclibcmpd930]: -0.0849 (inactive).
As for `CC[C@H]1CN2CCc3cc(OC)c(OC)cc3C2C[C@@H]1CC1NCCc2cc(OC)c(OC)cc21` (some centres not stated) [euspeclibcmpd109], the “Srxn1-GFP intensity median modified Z-score” value is -1.21 (inactive).
Then `CC(C)CC1C(=O)N2CCC[C@H]2[C@@]2(O)O[C@](NC(=O)C3=CC4c5cccc6[nH]c(Br)c(c56)CC4N(C)C3)(C(C)C)C(=O)N12` (some centres not stated) [euspeclibcmpd39], with 23.2 (active).
Next, `CC[C@@H](CO)NC(=O)C1=CC2c3cccc4c3c(cn4C)C[C@H]2N(C)C1` (some centres not stated) [euspeclibcmpd522]: -0.363 (inactive).
Regarding `CN1CC(C(=O)N[C@]2(C)O[C@@]3(O)C4CCCN4C(=O)C(Cc4ccccc4)N3C2=O)=CC2c3cccc4[nH]cc(c34)CC21` (some centres not stated) [euspeclibcmpd823], the “Srxn1-GFP intensity median modified Z-score” value was 113 (active).
Then `CCC(CO)NC(=O)C1=CC2c3cccc4[nH]cc(c34)CC2N(C)C1` (configuration not stated) [euspeclibcmpd1928], with -0.0083 (inactive); and `CN1CC(C(=O)N[C@]2(C)O[C@@]3(O)[C@@H]4CCCN4C(=O)C(Cc4ccccc4)N3C2=O)C[C@@H]2c3cccc4[nH]cc(c34)C[C@H]21` (some centres not stated) [euspeclibcmpd97], with -0.0377 (inactive); and `CC(CO)NC(=O)C1=CC2c3cccc4[nH]cc(c34)CC2N(C)C1` (configuration not stated) [euspeclibcmpd113], with 0.556 (inactive).
On to `CC(NC(C)(C)C)C(=O)c1cccc(Cl)c1` (configuration not stated) [euspeclibcmpd657], for which the “Srxn1-GFP intensity median modified Z-score” value was -0.376 (inactive).
As for `CC(=O)Oc1ccc(/C=C/c2cc(OC(C)=O)cc(OC(C)=O)c2)cc1` [euspeclibcmpd1618], the “Srxn1-GFP intensity median modified Z-score” value is 1.59 (inactive).
For `CC(=O)NC1CCSC1=O` (configuration not stated) [euspeclibcmpd1125], the “Srxn1-GFP intensity median modified Z-score” value was 0.231 (inactive).
For the molecule `CCOP(=S)(OCC)Oc1cc(C)nc(C(C)C)n1` [euspeclibcmpd706], the “Srxn1-GFP intensity median modified Z-score” value is -0.234 (inactive).
Turning to `C=CCc1cc(OC)c2c(c1OC)OCO2` [euspeclibcmpd1480], the “Srxn1-GFP intensity median modified Z-score” value was -0.404 (inactive).
In the case of `N=c1cc[nH]cc1` [euspeclibcmpd895], the “Srxn1-GFP intensity median modified Z-score” value was -0.471 (inactive).
As to `Cc1cc(C(C#N)c2ccc(Cl)cc2)c(Cl)cc1NC(=O)c1cc(I)cc(I)c1O` (configuration not stated) [euspeclibcmpd694], the “Srxn1-GFP intensity median modified Z-score” value is 9.76 (active).
Next, `CN(C)C1C(=O)C(C(N)=O)C(=O)[C@@]2(O)C(=O)C3C(=O)c4c(O)cccc4[C@@](C)(O)[C@H]3[C@H](O)[C@@H]12` (some centres not stated) [euspeclibcmpd225]: -0.444 (inactive); `CC(=O)O[C@@H]1CC[C@]2(C)C3CC[C@]4(C)C(=O)CCC4C3CC[C@H]2C1` (some centres not stated) [euspeclibcmpd1810]: 0.269 (inactive); `Cc1nc(=O)c(C[n+]2csc(CCO)c2C)c[nH]1` [euspeclibcmpd1800]: 0.155 (inactive).
Next, `CCCCCC1C(=O)O[C@H](C)C(NC(=O)c2cccc(NC=O)c2O)C(=O)O[C@@H](C)[C@@H]1OC(=O)CC(C)C` (some centres not stated) [euspeclibcmpd1446]: 39.4 (active); `C[C@]12C=CC(=O)CC1=CCC1C2CC[C@]2(C)C(=O)CCC12` (some centres not stated) [euspeclibcmpd1581]: -0.0301 (inactive); `N#CC(=Cc1ccc(O)cc1)C(=O)O` [euspeclibcmpd1768]: -0.146 (inactive).
Next, `CC[C@H](c1cccc(O)c1)[C@@H](C)CN(C)C` [euspeclibcmpd2238]: -0.41 (inactive); `O=C1C(Cl)=C(Cl)C(=O)C(Cl)=C1Cl` [euspeclibcmpd1739]: 25.8 (active).
Take `C=CCN=C=S` [euspeclibcmpd920]: the “Srxn1-GFP intensity median modified Z-score” value is 0.0414 (inactive).
Consider `Cc1ccc(/N=C/N(C)/C=N/c2ccc(C)cc2C)c(C)c1` [euspeclibcmpd739], for which the “Srxn1-GFP intensity median modified Z-score” value is 0.115 (inactive).
On to `CC1=C2CCC3C(CC[C@]4(C)C(=O)CCC34)[C@@]2(C)CCC1=O` (some centres not stated) [euspeclibcmpd1163], for which the “Srxn1-GFP intensity median modified Z-score” value is -0.15 (inactive).
Take `CN[C@@H]1[C@@H](O)C(OC2[C@@H](N)C[C@@H](N)[C@H](O[C@H]3O[C@H](C(C)O)[C@@H](O)[C@H](O)[C@H]3N)[C@H]2O)OC[C@]1(C)O` (some centres not stated) [euspeclibcmpd1437]: the “Srxn1-GFP intensity median modified Z-score” value is -0.354 (inactive).
Regarding `COc1cc([C@@H]2c3cc4c(cc3[C@H](O)[C@H]3COC(=O)C23)OCO4)cc(OC)c1OC` (some centres not stated) [euspeclibcmpd2203], the “Srxn1-GFP intensity median modified Z-score” value was 11.5 (active).
Take `CN1CCc2cc3c(cc2C1O)OCO3` (configuration not stated) [euspeclibcmpd1021]: the “Srxn1-GFP intensity median modified Z-score” value was 0.455 (inactive).
On to `COc1cc([C@@H]2c3cc4c(cc3[C@H](O)[C@H]3COC(=O)C23)OCO4)cc(OC)c1OC` (some centres not stated) [euspeclibcmpd2060], for which the “Srxn1-GFP intensity median modified Z-score” value was 27.1 (active).
Take `COc1ccc2c(c1OC)C(=O)O[C@@H]2[C@H]1c2cc3c(cc2CCN1C)OCO3` [euspeclibcmpd2270]: the “Srxn1-GFP intensity median modified Z-score” value was 0.619 (inactive).
As for `COc1cc([C@@H]2c3cc4c(cc3[C@H](OC(C)=O)[C@H]3COC(=O)C23)OCO4)cc(OC)c1OC` (some centres not stated) [euspeclibcmpd2106], the “Srxn1-GFP intensity median modified Z-score” value is 13.1 (active).
Then `NCc1cccnc1` [euspeclibcmpd1239], with -0.224 (inactive).
